Assay outcomes from PubChem.
In the library only some 14% were active in any assay of this set; here they are far more common.
Pf growth 96h: inhibits malaria parasite growth, 96 h; P. falciparum luciferase reporter growth, 96 h; Potency, µM (top dose mostly 28.7 µM), for inactives: top-dose activity change, negative = inhibition, usual class: inhibitors; 320,000 compounds, 6.9% hits; also: potency is read from the fitted curve at half-maximal effect
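Readout is luminescence from an integrated firefly luciferase in P. falciparum. Red cells, 2% hematocrit and 0.05% parasitemia final, were cultured with compound through two parasite generations (96 hours) at 37 C, 5% CO2.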
Pf growth 48h: P. falciparum growth inhibition at 48 hours (one generation) | Potency, µM (highest dose often 28.7 µM), for inactives: top-dose activity change, negative = inhibition, most hits filed as inhibitors | 310,000 compounds, 5.9% hits | P. falciparum luciferase growth in erythrocytes, 48 h; also: potency is read from the fitted curve at half-maximal effect
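Erythrocytes infected with P. falciparum carrying an integrated firefly luciferase reporter (2% hematocrit, 0.1% parasitemia final) were exposed to compounds in RPMI 1640 with 0.5% Albumax at 37 C, 5% CO2. Growth inhibition was scored as reduced luminescence.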
MARV entry inh: inhibitors of Marburg virus binding or cell entry; Marburg virus pseudotyped entry inhibition, cell reporter; Potency, µM (titrated, usually from 37.8 µM), without a hit: top-dose activity change, negative = inhibition, actives largely listed as inhibitors; 300,000 compounds, 1.8% hits; calls by dose curve; tested in HEK293 cells; also: potency is read from the fitted curve at half-maximal effect
HCV inh: blocks hepatitis C virus; Huh7.5.1 HCVcc-Cre infection, luciferase reporter, 44 h; Potency, µM (doses to about 41.8 µM), for the others: top-dose activity change, negative = inhibition, hits mostly inhibitors; 340,000 compounds, 3.4% hits; also: potency is read from the fitted curve at half-maximal effect
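Reporter virus HCVcc-Cre (~0.5 moi) infects cells exposed to compound; seeding density 1,000 cells/well with 4 h settling beforehand. Luminescence, 15 sec read, taken 44 h post-infection following a 15 min RT substrate incubation.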
Lassa entry inh: blocks Lassa virus binding to or entry into cells; 300,000 compounds, 1.2% hits; Lassa virus pseudotype entry inhibition, cell reporter; Potency, µM (series often up to 37.9 µM), without a hit: at the top dose activity change, negative = inhibition, hits mostly inhibitors; calls by dose curve; tested in HEK293 cells; also: potency is read from the fitted curve at half-maximal effect; nearly all actives have a fitted effect of over 50% in size
HCMV inh: inhibitors of human cytomegalovirus; AID 1259415; 410,000 compounds, 4.5% hits; activity change, negative = inhibition, % at 57.5 µM; HFF cells, HCMV-luciferase reporter, 72 h; active compounds read low; in the data active = activity change below about -60%; inconclusive = no clear call, values can overlap the other calls; inactive = above about -39%
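Screen run at 2 compound doses on HFFs infected with reporter HCMV, MOI 1 PFU/cell. Luciferase activity from cell lysates at 72 h post infection gave inhibition relative to buffer-only and Salinomycin wells.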
Active calls of the source: *; ? = inconclusive; / = no result shown; ! = not confirmed by another sample; [ ] = dose if it differs, or a comment. Unless noted, calls follow the shape of the dose curve; as a rule, active = well fitted inhibition curve with a large enough effect; inconclusive = small, poorly fitted or top-dose-only effect, or another doubt; inactive = no such curve, though single readings can be large or run the other way. % is scaled to controls: 0 for no effect and ±100 for the full control effect.

SMILES	Pf growth 96h	Pf growth 48h	MARV entry inh	HCV inh	Lassa entry inh	HCMV inh
Cc1cccc(NC(=O)Cn2ncc3c4ccccc4n(Cc4ccccc4)c3c2=O)c1C	/	/	10%[46.1 µM]	/	1%[46.1 µM]	9
CCCN(C(=O)Cn1cnc2onc(-c3ccc(F)cc3)c2c1=O)c1cccc(Cl)c1	/	/	/	/	-2%[46.1 µM]	9
CC(=O)Nc1ccc(C)c(NS(=O)(=O)c2cccc(C(F)(F)F)c2)c1	3.7µM*	1.9µM*	?	21%	11%	-38
CCc1ccc(-n2nc(C)c3c(C(=O)N4CCN(c5cccc(Cl)c5)CC4)cc(C)nc32)cc1	/	/	/	/	9%[46.1 µM]	-4
CCO[C@@H]1OC(C(=O)N2CCN(Cc3ccc4c(c3)OCO4)CC2)=C[C@H](C2CC2)[C@H]1CCCO	3.3µM*	?	/	-17%	/	-28
O=C(Nc1ccc2c(c1)CCC2)C1CCN(c2c3c(nc4ncnn24)CCC3)CC1	-9%	12µM*	?	4.5µM*	?	-101*
Cc1ccc(C2=NN(CCC(=O)NCCc3cccc(C)c3)C(=O)CC2)cc1	/	/	/	/	-30%[46.1 µM]	-20
NC(=NCc1ccccc1)NN=Cc1ccnc2ccccc12	/	/	/	/	/	-12
COc1ccc(Br)cc1CN1C(=O)c2ccccc2C1C(=O)NC1CCCCCC1 (stereo not given)	/	/	?	/	-2%[46.1 µM]	-14
Cc1n[nH]c(C)c1CCCCOc1ccccc1F	2.1µM*	16%	?	?	6%[46.1 µM]	?
CC(C)CCn1nnnc1C(C(C)C)N1CCC(C(N)=O)CC1 (stereo not given)	5%	7%	3%	?	?	11
CCCn1nc(C(=O)NNC(=O)Cc2ccc(S(=O)(=O)N3CCOCC3)s2)c2ccccc2c1=O	?	12µM*	-8%	?	-21%	-5
COC(=O)c1ccccc1NC(=O)CSc1nc2ccccc2nc1Cc1ccccc1OC	/	/	/	/	19%[46.1 µM]	7
Cc1ccc(C(=O)CSc2nnc(COc3cccc4cccnc34)o2)cc1	3.3µM*	?	-6%	-26%	5%	-15
CCN(Cc1cc2cc(OC)ccc2[nH]c1=O)C(=O)Cc1ccc(OC)cc1	-12%	?	?	?	-20%	12
CC(=O)c1cccc(S(=O)(=O)NCCC(=O)NC2CCCCCC2)c1	14%	29%	/	-5%	/	-24
COc1cccc2c1O/C(=N\O)C(C(=O)Nc1ccc(C)cc1)C2 (stereo not given)	-18%	14%	/	?	/	-60*
Cc1ccc(C(=O)Nc2nc3ccccc3s2)s1	44%	-101%	?	-18%	?	34
CCn1c(NCc2ccc(OC)c(OC)c2)nc2ccccc21	/	/	?	/	-8%[46.1 µM]	-28
Cn1c(NCc2cccnc2)nc2cc(-c3ccc(C(=O)N4CCOCC4)cc3)sc2c1=O	/	/	/	/	/	45
O=C(Nc1nnc(-c2cccs2)o1)c1ccc(S(=O)(=O)N2CCOCC2)cc1	?	?	?	-24%	-8%	-84*
CCc1nc2ccccc2c(C(=O)OCC(=O)N(CC(C)C)c2c(N)n(Cc3ccccc3)c(=O)[nH]c2=O)c1C	9.3µM*	12µM*	-20%	?	-4%	-19
O=C(NC1CCCCCC1)c1cccc(N2CCCC2=O)c1	44%	181%	?	25µM*	-25%	28
O=C(CSc1nc(N2CCOCC2)nc(N2CCOCC2)n1)Nc1ccc([N+](=O)[O-])cc1	-13%	?	3%	?	-16%	39
COC(=O)c1sccc1S(=O)(=O)N(CC(=O)NCc1ccc(C)cc1)c1ccc(Cl)cc1	/	/	/	/	?	-5
Brc1ccc(-c2nc3ccccn3c2Nc2ccc3c(c2)OCCO3)o1	/	/	2%[46.1 µM]	/	8%[46.1 µM]	24
Cc1ccc(NC(=O)C2CCCN(C(=O)c3ccc(Cl)cc3)C2)cc1S(=O)(=O)N1CCOCC1 (stereo not given)	7.4µM*	?	?	4µM*	?	-72*
CC(=O)c1ccc(N2CCN(C(=O)c3ccc4c(=O)n(-c5ccccc5)c(=O)[nH]c4c3)CC2)cc1	?	10µM*	-4%	?	9%	?
O=C(c1ccc(Cn2c(=O)[nH]c3ccccc3c2=O)cc1)N1CCN(c2ccc(Cl)cc2)CC1	?	?	?	11µM*	-18%	?
